Values joined by “and” are separate entries in the source; they are usually repeats but may differ in a detail not shown here. Identical values can stand only once. Screen size: about 5,500 compounds; about 2,000 (36%) were called active. Roughly 18% stayed inconclusive and do not appear here. No stated cut-off is given here; in the data, active means normalized growth mostly below about 0.91 (no sharp cut-off); inconclusive means no clear call, values can overlap the other calls; inactive means mostly above about 0.92. This is one part of the list.
Assay: chemical genetic growth profiling, strain panel (AID 1159580);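 further: tested at 20 µM; growth read once vehicle control cultures reached saturation at 30 °C; 1 = growth at the plate median or of vehicle wells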
Settings: growth OD
[1] = S. cerevisiae deletion strains, locus YDL101C, strain DUN1, stronger effect = lower value
[2] = S. cerevisiae deletion strains, locus YGR052W, strain FMP48, stronger effect = lower value
[3] = S. cerevisiae deletion strains, locus YHR030C, strain SLT2, stronger effect = lower value
[4] = S. cerevisiae deletion strains, locus YHR079C, strain IRE1, stronger effect = lower value
[5] = S. cerevisiae deletion strains, locus YHR082C, strain KSP1, stronger effect = lower value
[6] = S. cerevisiae deletion strains, locus YJL095W, strain BCK1, stronger effect = lower value
[7] = S. cerevisiae deletion strains, locus YJR066W, strain TOR1, stronger effect = lower value
[8] = S. cerevisiae deletion strains, locus YKL203C, strain TOR2, stronger effect = lower value
[9] = S. cerevisiae deletion strains, locus YLR113W, strain HOG1, stronger effect = lower value
[10] = S. cerevisiae deletion strains, locus YNL207W, strain RIO2, stronger effect = lower value
[11] = S. cerevisiae deletion strains, locus YOR119C, strain RIO1, stronger effect = lower value
[12] = S. cerevisiae deletion strains, locus YOR231W, strain MKK1, stronger effect = lower value
[13] = S. cerevisiae deletion strains, locus YPL256C, strain CLN2, stronger effect = lower value
[14] = S. cerevisiae deletion strains, locus YBR229C, strain ROT2, stronger effect = lower value
[15] = S. cerevisiae deletion strains, locus YEL061C, strain CIN8, stronger effect = lower value
[16] = S. cerevisiae deletion strains, locus YGR078C, strain PAC10, stronger effect = lower value
[17] = S. cerevisiae deletion strains, locus YHR087W, strain rtc3, stronger effect = lower value
[18] = S. cerevisiae deletion strains, locus YJR043C, strain POL32, stronger effect = lower value
[19] = S. cerevisiae deletion strains, locus YJR075W, strain HOC1, stronger effect = lower value
[20] = S. cerevisiae deletion strains, locus YKL190W, strain CNB1, stronger effect = lower value
[21] = S. cerevisiae deletion strains, locus YLR039C, strain RIC1, stronger effect = lower value
[22] = S. cerevisiae deletion strains, locus YLR058C, strain SHM2 (second series), stronger effect = lower value
[23] = S. cerevisiae deletion strains, locus YLR085C, strain ARP6, stronger effect = lower value
[24] = S. cerevisiae deletion strains, locus YLR262C, strain YPT6, stronger effect = lower value
[25] = S. cerevisiae deletion strains, locus YML094W, strain GIM5, stronger effect = lower value
[26] = S. cerevisiae deletion strains, locus YMR219W, strain ESC1, stronger effect = lower value
[27] = S. cerevisiae deletion strains, locus YMR263W, strain SAP30, stronger effect = lower value
[28] = S. cerevisiae deletion strains, locus YNL153C, strain GIM3, stronger effect = lower value
[29] = S. cerevisiae deletion strains, locus YNL298W, strain CLA4 (second series), stronger effect = lower value
[30] = S. cerevisiae deletion strains, locus YNL322C, strain KRE1, stronger effect = lower value
[31] = S. cerevisiae deletion strains, locus YNR030W, strain Alg12, stronger effect = lower value
[32] = S. cerevisiae deletion strains, locus YOL006C, strain TOP1, stronger effect = lower value
[33] = S. cerevisiae deletion strains, locus YPL055C, strain LGE1, stronger effect = lower value
[34] = S. cerevisiae deletion strains, locus YPL241C, strain CIN2, stronger effect = lower value
[35] = S. cerevisiae deletion strains, locus YPR135W, strain CTF4, stronger effect = lower value

Measured: normalized growth

COc1ccc(Nc2nc(NC(=O)Nc3ccc(Cl)cc3)n[nH]2)cc1
active: [9] 0.813 | [13] 0.797
inactive: S. cerevisiae deletion strains, locus YAR019C, strain CDC15, stronger effect = lower value 0.996 | S. cerevisiae deletion strains, locus YBL105C, strain PKC1, stronger effect = lower value 0.994 | S. cerevisiae deletion strains, locus YBR135W, strain CKS1, stronger effect = lower value 1 | S. cerevisiae deletion strains, locus YBR136W, strain MEC1, stronger effect = lower value 0.992 | S. cerevisiae deletion strains, locus YBR160W, strain CDC28, stronger effect = lower value 1 | S. cerevisiae deletion strains, locus YDL017W, strain CDC7, stronger effect = lower value 1 | S. cerevisiae deletion strains, locus YDL028C, strain MPS1, stronger effect = lower value 0.986 | [1] 1 | S. cerevisiae deletion strains, locus YDL108W, strain KIN28, stronger effect = lower value 0.982 | S. cerevisiae deletion strains, locus YDL132W, strain cdc53, stronger effect = lower value 0.99 | S. cerevisiae deletion strains, locus YDL214C, strain PRR2, stronger effect = lower value 0.867 | S. cerevisiae deletion strains, locus YDR052C, strain DBF4, stronger effect = lower value 1 | S. cerevisiae deletion strains, locus YDR054C, strain cdc34, stronger effect = lower value 1 | S. cerevisiae deletion strains, locus YDR226W, strain ADK1, stronger effect = lower value 0.994 | S. cerevisiae deletion strains, locus YDR477W, strain SNF1, stronger effect = lower value 0.809 | S. cerevisiae deletion strains, locus YER123W, strain YCK3, stronger effect = lower value 0.715 | S. cerevisiae deletion strains, locus YER133W, strain GLC7, stronger effect = lower value 0.757 | S. cerevisiae deletion strains, locus YFL009W, strain cdc4, stronger effect = lower value 0.994 | S. cerevisiae deletion strains, locus YFL029C, strain CAK1, stronger effect = lower value 0.998 | S. cerevisiae deletion strains, locus YFR003C, strain YPI1, stronger effect = lower value 0.996 | S. cerevisiae deletion strains, locus YFR019W, strain FAB1, stronger effect = lower value 0.866 | S. cerevisiae deletion strains, locus YFR028C, strain CDC14, stronger effect = lower value 0.988 | S. cerevisiae deletion strains, locus YGR040W, strain KSS1, stronger effect = lower value 0.789 | [2] 0.788 | S. cerevisiae deletion strains, locus YGR092W, strain DBF2, stronger effect = lower value 0.793 | [3] 0.887 | [4] 0.893 | [5] 0.868 | S. cerevisiae deletion strains, locus YHR205W, strain SCH9, stronger effect = lower value 0.842 | S. cerevisiae deletion strains, locus YIL147C, strain SLN1, stronger effect = lower value 0.979 | [6] 0.861 | S. cerevisiae deletion strains, locus YJL128C, strain PBS2, stronger effect = lower value 0.957 | S. cerevisiae deletion strains, locus YJL157C, strain FAR1, stronger effect = lower value 0.88 | S. cerevisiae deletion strains, locus YJR016C, strain ILV3, stronger effect = lower value 0.991 | S. cerevisiae deletion strains, locus YJR066W, strain TOR1 (second series), stronger effect = lower value 0.758 | [7] 0.929 | S. cerevisiae deletion strains, locus YKL048C, strain ELM1, stronger effect = lower value 0.854 | S. cerevisiae deletion strains, locus YKL067W, strain YNK1, stronger effect = lower value 0.876 | S. cerevisiae deletion strains, locus YKL101W, strain HSL1, stronger effect = lower value 0.83 | S. cerevisiae deletion strains, locus YKL193C, strain SDS22, stronger effect = lower value 0.991 | [8] 0.892 | S. cerevisiae deletion strains, locus YLR133W, strain CKI1, stronger effect = lower value 0.795 | S. cerevisiae deletion strains, locus YLR403W, strain SFP1, stronger effect = lower value 0.742 | S. cerevisiae deletion strains, locus YML070W, strain DAK1, stronger effect = lower value 0.846 | S. cerevisiae deletion strains, locus YMR001C, strain CDC5, stronger effect = lower value 1 | S. cerevisiae deletion strains, locus YMR205C, strain PFK2 (second series), stronger effect = lower value 0.782 | S. cerevisiae deletion strains, locus YMR277W, strain FCP1, stronger effect = lower value 0.991 | S. cerevisiae deletion strains, locus YNL006W, strain LST8, stronger effect = lower value 1.02 | S. cerevisiae deletion strains, locus YNL020C, strain ARK1, stronger effect = lower value 0.811 | S. cerevisiae deletion strains, locus YNL161W, strain CBK1, stronger effect = lower value 0.998 | S. cerevisiae deletion strains, locus YNL183C, strain NPR1, stronger effect = lower value 0.763 | [10] 0.992 | S. cerevisiae deletion strains, locus YNL222W, strain SSU72, stronger effect = lower value 0.993 | S. cerevisiae deletion strains, locus YNL307C, strain MCK1 (second series), stronger effect = lower value 0.832 | S. cerevisiae deletion strains, locus YOL078W, strain AVO1, stronger effect = lower value 0.991 | S. cerevisiae deletion strains, locus YOL136C, strain PFK27, stronger effect = lower value 0.848 | S. cerevisiae deletion strains, locus YOR061W, strain CKA2, stronger effect = lower value 0.741 | [11] 0.853 | [12] 0.94 | S. cerevisiae deletion strains, locus YOR329C, strain SCD5, stronger effect = lower value 1 | S. cerevisiae deletion strains, locus YPL031C, strain PHO85, stronger effect = lower value 0.749 | S. cerevisiae deletion strains, locus YPL153C, strain RAD53, stronger effect = lower value 0.756 | S. cerevisiae deletion strains, locus YPL204W, strain HRR25, stronger effect = lower value 0.795 | S. cerevisiae deletion strains, locus YPL209C, strain IPL1, stronger effect = lower value 0.996 | S. cerevisiae deletion strains, locus YPR025C, strain CCL1, stronger effect = lower value 0.99 | S. cerevisiae deletion strains, locus YPR106W, strain ISR1, stronger effect = lower value 0.991 | S. cerevisiae deletion strains, locus YPR111W, strain DBF20, stronger effect = lower value 0.981 | S. cerevisiae deletion strains, strain NNK1, stronger effect = lower value 0.99 | S. cerevisiae deletion strains, strain TSCII, stronger effect = lower value 1

Cc1cc(Cl)ccc1Oc1ccc(N)cn1
active: [3] 0.486 | [20] 0.928 | [21] 0.541 | [23] 0.602 | [24] 0.544 | [35] 0.602
inactive: S. cerevisiae deletion strains, locus YAL013W, strain DEP1, stronger effect = lower value 0.989 | [14] 0.977 | [1] 0.971 | S. cerevisiae deletion strains, locus YDR150W, strain NUM1, stronger effect = lower value 0.898 | [15] 0.993 | [16] 0.984 | [17] 0.989 | [18] 0.977 | [19] 0.952 | [22] 0.986 | [25] 0.878 | [26] 0.992 | [27] 0.92 | S. cerevisiae deletion strains, locus YNL128W, strain TEP1, stronger effect = lower value 1 | [28] 0.99 | [29] 0.891 | [30] 1.01 | [31] 0.981 | [32] 0.938 | [33] 0.889 | [34] 0.917 | S. cerevisiae strains, strain wild type, stronger effect = lower value 0.953

Nc1ccc(Oc2ccc(Cl)cc2C2CCCCC2)nc1
active: [14] 0.821 | [1] 0.897 | [15] 0.845 | [16] 0.855 | [3] 0.181 and 0.708 | [4] 0.794 | [5] 0.766 | [17] 0.702 | [18] 0.852 | [7] 0.787 | [19] 0.689 | [20] 0.658 | [21] 0.386 | [22] 0.915 | [23] 0.451 | [24] 0.355 | [25] 0.636 | [26] 0.935 | [27] 0.824 | S. cerevisiae deletion strains, locus YMR307W, strain GAS1, stronger effect = lower value 0.162 | [28] 0.905 | [29] 0.528 | [31] 0.601 | [32] 0.728 | [33] 0.745 | [34] 0.675 | [13] 0.748 | [35] 0.365
inactive: [2] 0.796 | [6] 0.849 | S. cerevisiae deletion strains, locus YKL171W, strain NNK1, stronger effect = lower value 0.889 | [8] 0.92 | [9] 0.705 | [10] 0.918 | [30] 0.945 | [11] 0.879 | [12] 0.941
